# According to the supplement of paper PMC8975748:
# Counter-ions that a name gives are not always drawn.
# Test system: Saccharomyces cerevisiae BY4741 SeMeCo community
# Experiment: z-score of subpopulation abundance vs DMSO median, subpopulation auxotrophic for L; higher = larger share of this subpopulation than in DMSO controls
# Details: 10 µM; 24 h; SM minimal medium; subpopulation (auxotrophy): L
# Protocol: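 Fluorescent four-plasmid SeMeCo (self-establishing metabolically cooperating S. cerevisiae BY4741 community; plasmids pH-mRuby2, pL-mWasabi, pU-eCFP, pM-TagRFP657) was grown 24 h in minimal SM medium with each Selleck FDA-approved drug at 10 µM in 384-well plates. Cells were fixed and imaged by high-content confocal microscopy. For each auxotrophic subpopulation (and the prototroph), a z-score gives the deviation from the DMSO vehicle-control population median.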
row,SMILES,z-score of subpopulation abundance
1,C(=C\c1ccccc1)/CN1CCN(C(c2ccccc2)c2ccccc2)CC1 [Cinnarizine],0.22
2,CC[C@H]1OC(=O)[C@H](C)[C@@H](O[C@H]2C[C@@](C)(OC)[C@@H](O)[C@H](C)O2)[C@H](C)[C@@H](O[C@@H]2O[C@H](C)C[C@H](N(C)C)[C@H]2O)[C@](C)(O)C[C@@H](C)CN(C)[C@H](C)[C@@H](O)[C@]1(C)O [Azithromycin Dihydrate],0.09
3,N[C@H]1CONC1=O [L-Cycloserine],2.81
4,CC[C@H]1OC(=O)C[C@@H](O)[C@H](C)[C@@H](O[C@@H]2O[C@H](C)[C@@H](O[C@H]3C[C@@](C)(O)[C@@H](O)[C@H](C)O3)[C@H](N(C)C)[C@H]2O)[C@@H](CC=O)C[C@@H](C)C(=O)/C=C/C(C)=C/[C@@H]1CO[C@@H]1O[C@H](C)[C@@H](O)[C@@H](OC)[C@H]1OC [Tylosin],1.29
5,CO/N=C(\C(=O)N[C@@H]1C(=O)N2C(C(=O)O)=C(CSc3nc(C)c(CC(=O)O)s3)CS[C@H]12)c1csc(N)n1 [Cefodizime Sodium],-0.39
6,CN[C@@H]1[C@H](O[C@H]2[C@H](O[C@H]3[C@H](O)[C@@H](O)[C@H](N=C(N)N)[C@@H](O)[C@@H]3N=C(N)N)O[C@@H](C)[C@]2(O)C=O)O[C@@H](CO)[C@H](O)[C@H]1O [Streptomycin sulfate],-1.14
7,CNCCCC1c2ccccc2C=Cc2ccccc21 [Protriptyline hydrochloride],-0.45
8,Cc1onc(-c2ccccc2)c1C(=O)N[C@@H]1C(=O)N2[C@@H]1SC(C)(C)[C@@H]2C(=O)O [Oxacillin sodium monohydrate],0.52
9,CCOC(=O)C1=C(C)NC(C)=C(C(=O)OC)C1c1cccc(Cl)c1Cl (stereo not given) [Felodipine],1.68
10,CCc1cc(C(N)=S)ccn1 [Ethionamide],0.86
11,CNS(=O)(=O)CCc1ccc2[nH]cc(C3CCN(C)CC3)c2c1 [Naratriptan HCl],-0.79
12,Cc1cc(-c2ccc(/N=N/c3ccc4c(S(=O)(=O)O)cc(S(=O)(=O)O)c(N)c4c3O)c(C)c2)ccc1/N=N/c1ccc2c(S(=O)(=O)O)cc(S(=O)(=O)O)c(N)c2c1O [Evans Blue],-1.65
13,O=C1CCc2ccc(OCCCCN3CCN(c4cccc(Cl)c4Cl)CC3)cc2N1 [Aripiprazole],1.13
14,CC[C@H](c1ccc(O)cc1)[C@@H](CC)c1ccc(O)cc1 [Hexestrol],-0.78
15,CCCOc1ccc(C(=O)OCCN(CC)CC)cc1N [Proparacaine HCl],0.26
16,CC(=O)N1CCN(c2ccc(OCC3COC(Cn4ccnc4)(c4ccc(Cl)cc4Cl)O3)cc2)CC1 (stereo not given) [Ketoconazole],-0.63
17,N/C(=N\N=C\c1ccc(Cl)cc1)N/N=C/c1ccc(Cl)cc1 [Robenidine Hydrochoride],-1.06
18,N=C(N)NS(=O)(=O)c1ccc(N)cc1 [Sulfaguanidine],-0.1
19,O=C(Cn1ccnc1[N+](=O)[O-])NCc1ccccc1 [Benznidazole],0.22
20,CCOC(=O)CCC(=O)O[C@H]1[C@H](O[C@@H]2[C@@H](C)[C@H](O[C@H]3C[C@@](C)(OC)[C@@H](O)[C@H](C)O3)[C@@H](C)C(=O)O[C@H](CC)[C@@](C)(O)[C@H](O)[C@@H](C)C(=O)[C@H](C)C[C@@]2(C)O)O[C@H](C)C[C@@H]1N(C)C [Erythromycin Ethylsuccinate],2.32

row,SMILES,z-score of subpopulation abundance
1,CO/N=C1\C[C@]2(C[C@@H]3C[C@@H](C/C=C(\C)C[C@@H](C)/C=C/C=C4\CO[C@@H]5[C@H](O)C(C)=C[C@@H](C(=O)O3)[C@]45O)O2)O[C@H](/C(C)=C/C(C)C)[C@H]1C [Moxidectin],0.29
2,CCCCCCCN(CC)CCCC(O)c1ccc(NS(C)(=O)=O)cc1 (stereo not given) [Ibutilide Fumarate],-0.88
3,COc1cccc(-c2c(C)n(Cc3c(F)cccc3C(F)(F)F)c(=O)n(C[C@H](NCCCC(=O)O)c3ccccc3)c2=O)c1F [Elagolix Sodium],-0.55
4,C[C@@H](c1nc(-c2ccc(C#N)cc2)cs1)[C@](O)(Cn1cncn1)c1cc(F)ccc1F [Isavuconazole],-0.71
5,CCCCCCCCN=C(N)NC(N)=NCc1ccc(Cl)c(Cl)c1 [Olanexidine Hydrochloride semihydrate],-3.44
6,C=CCN1CCCC1CNC(=O)c1cc2nn[nH]c2cc1OC (stereo not given) [Alizapride HCl],0.16
7,CO/N=C(\C(=O)N[C@@H]1C(=O)N2C(C(=O)O)=C(CSc3nc(=O)c(O)nn3C)CS[C@H]12)c1csc(N)n1 [Ceftriaxone Sodium Trihydrate],2.07
8,NC(=O)N/N=C/c1ccc([N+](=O)[O-])o1 [Nitrofural],-0.82
9,CCCc1nn(C)c2c(=O)[nH]c(-c3cc(S(=O)(=O)N4CCN(C)CC4)ccc3OCC)nc12 [Sildenafil],-1.03
10,COCC(=O)Nc1cc(Sc2ccccc2)ccc1N=C(NC(=O)OC)NC(=O)OC [Febantel],-0.03
11,Nc1ccc2cc3ccc(N)cc3nc2c1 [Proflavine Hemisulfate],-8.37
12,Clc1ccccc1C(c1ccccc1)(c1ccccc1)n1ccnc1 [Clotrimazole],-2.83
13,O=C(c1ccc(OCCN2CCCCC2)cc1)c1c(-c2ccc(O)cc2)sc2cc(O)ccc12 [Raloxifene],1.05
14,O=C(Nc1ccc(Oc2ccc(Cl)cc2)c(Cl)c1)c1cc(I)cc(I)c1O [Rafoxanide],1.02
15,CCCCOc1ccc(C(=O)CCN2CCCCC2)cc1 [Dyclonine HCl],0.13
16,Cc1ccc(Cl)c(Nc2ccccc2C(=O)O)c1Cl [Meclofenamate Sodium],-0.25
17,CC1CCc2c(N3CCC(O)CC3)c(F)cc3c(=O)c(C(=O)O)cn1c23 (stereo not given) [Nadifloxacin],0.77
18,CCC(C)n1ncn(-c2ccc(N3CCN(c4ccc(OCC5COC(Cn6cncn6)(c6ccc(Cl)cc6Cl)O5)cc4)CC3)cc2)c1=O (stereo not given) [Itraconazole],0.48
19,CCn1cc(C(=O)O)c(=O)c2cc(F)c(N3CCNC(C)C3)c(F)c21 (stereo not given) [Lomefloxacin HCl],1.02
20,Cc1ccc(Nc2c(F)cccc2Cl)c(CC(=O)O)c1 [Lumiracoxib],-1.37
